High-throughput results deposited in PubChem by National Center for Advancing Translational Sciences (NCATS).
The entries come from a sample that favours hits as a whole.
HT1080 IDH1KD tx: kills HT-1080 cells with IDH1 knockdown; Potency, µM (doses to about 46.1 µM), for the others: top-dose activity, negative = toxicity, hits mostly cytotoxic; AID 686971; actives 2% (n = 360,000); HT-1080 IDH1 knockdown viability, ATP luminescence, 48 h;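 also: potency is read from the fitted curve at half-maximal effect; 0% = DMSO wells and -100% = cell-free medium wells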
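IDH1KD HT-1080 cells, 750/well, RPMI + 5% FBS; compound pinned after 2 h settling; 48 h, 37 °C; CellTiter-Glo luminescence; % activity normalised to DMSO and no-cell wells; curves fitted, classed by r2 and efficacy.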
DT40 TDP1 no CPT: qHTS for Inhibitors of human tyrosyl-DNA phosphodiesterase 1 (TDP1): qHTS in cells in absence of CPT; DT40 Tdp1-/- hTDP1 cells, no CPT, ATP luminescence, 48 h; Potency, µM (titrated, usually from 46.2 µM), inactives show at the highest dose activity change, negative = growth inhibition, hits mostly inhibitors; actives 15% (n = 420,000); AID 686978, 2013; also: potency is read from the fitted curve at half-maximal effect; nearly all actives have a fitted effect of over 55% in size
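Chicken DT40 Tdp1-/- cells complemented with human TDP1, screened without camptothecin (DMSO vehicle only), 400 cells/well. Compounds pin-transferred, cells incubated at 37 °C for at least 48 hr. Growth read as ATP-dependent luminescence (CellTiter-Glo, 30 min at RT).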
HT1080-NT tox: kills 2HG-producing HT-1080-NT fibrosarcoma cells | HT-1080-NT fibrosarcoma viability, CellTiter-Glo ATP luminescence, 48 h | Potency, µM (top dose mostly 46.1 µM), for the others: at the top dose activity, negative = less viability, hits mostly cytotoxic | actives 1.6% (n = 360,000) | AID 686970;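 also: NT is the 2HG producing partner of a matched IDH1 knockdown line; potency is read from the fitted curve at half-maximal effect; 0% = DMSO-treated cells and -100% = media-only wells without cells; nearly all actives have a fitted effect of over 55% in size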
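Compounds were tested in concentration-response format on HT-1080-NT cells for 48 hours at 37 degrees C. Cell viability came from CellTiter-Glo luminescence; curves were classified by r2, response magnitude and activity.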
ALOX12 inh: inhibitors of human 12S-lipoxygenase ALOX12 | P18054 | purified 12hLO, xylenol orange hydroperoxide absorbance | Potency, µM (titrated, usually from 108 µM), for the others: at the top dose activity change, negative = inhibition, actives largely listed as inhibitors | actives 1.1% (n = 580,000); also: potency is read from the fitted curve at half-maximal effect
Target sequence (P18054 whole entry, looked up): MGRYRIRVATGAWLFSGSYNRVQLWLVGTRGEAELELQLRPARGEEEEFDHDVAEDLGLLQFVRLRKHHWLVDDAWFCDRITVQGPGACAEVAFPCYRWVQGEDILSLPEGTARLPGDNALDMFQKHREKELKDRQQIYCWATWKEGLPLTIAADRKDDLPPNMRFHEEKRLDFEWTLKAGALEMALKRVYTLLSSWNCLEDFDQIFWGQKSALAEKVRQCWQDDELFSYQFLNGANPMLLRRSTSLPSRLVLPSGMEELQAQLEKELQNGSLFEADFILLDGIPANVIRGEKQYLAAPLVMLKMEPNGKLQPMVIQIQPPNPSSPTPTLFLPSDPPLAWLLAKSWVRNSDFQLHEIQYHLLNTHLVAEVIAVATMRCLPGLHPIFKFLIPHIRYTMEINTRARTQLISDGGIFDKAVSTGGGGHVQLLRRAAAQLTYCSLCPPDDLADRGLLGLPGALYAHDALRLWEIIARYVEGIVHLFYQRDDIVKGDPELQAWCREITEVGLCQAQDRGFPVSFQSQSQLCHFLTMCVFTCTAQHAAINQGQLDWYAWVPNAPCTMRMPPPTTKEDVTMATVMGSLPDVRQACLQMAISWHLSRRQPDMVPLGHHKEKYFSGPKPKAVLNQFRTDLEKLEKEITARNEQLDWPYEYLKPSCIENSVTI
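Purified human 12hLO (150 nM final) in 25 mM Hepes, 0.01% Triton X-100, pH 7.0 was preincubated 15 min at room temperature with compound. Then 40 uM arachidonic acid was added, 30 min. Hydroperoxide was read by Fe-XO absorbance ratio 573/405 nm.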
IL1B secr inh: inflammasome signaling inhibition, IL-1 beta readout. THP-1 LPS/ATP IL-1B secretion, AlphaLISA, 16 h; hits give low values. activity change, % at 57.5 µM. actives 4.7% (n = 360,000). AID 743279; in the data active = activity change below about -50%; inconclusive = mostly about -30% to -49%
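Secreted IL-1B measured by AlphaLISA bead assay after 16 h compound exposure of THP-1 cells; compounds (final up to 57.5 uM) added 1 h before LPS (250 ng/mL) and ATP (1.25 mM) stimulation; lower signal means less secretion.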
DT40 TDP1 CPT: DT40-hTDP1 cell growth loss with CPT. chicken DT40 Tdp1-/-;hTDP1 cells + 20 nM CPT, ATP luminescence, 48 h. Potency, µM (series often up to 46.2 µM), inactives show at the highest dose activity change, negative = growth inhibition, usual class: inhibitors. actives 12% (n = 420,000). AID 686979; also: potency is read from the fitted curve at half-maximal effect; nearly all actives have a fitted effect of over 55% in size
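Cell growth measured by CellTiter-Glo luminescence after a minimum 48 h, 37 C compound exposure with 20 nM CPT in Tdp1-knockout DT40 cells stably expressing hTDP1, seeded 400/well; qHTS titration format.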
* = called active by the depositor; i = inactive; ? = inconclusive; / = no result shown; [ ] = dose if it differs, or a comment. Unless noted, calls follow the shape of the dose curve; as a rule, active = well fitted curve in the direction sought with a large enough effect; inconclusive = small, poorly fitted or top-dose-only effect, or another doubt; inactive = no such curve, though single readings can be large; an effect the other way counts as inactive or inconclusive. Unless noted, % is scaled to controls: 0 for no effect and ±100 for the full control effect.

SMILES	HT1080 IDH1KD tx	DT40 TDP1 no CPT	HT1080-NT tox	ALOX12 inh	IL1B secr inh	DT40 TDP1 CPT
COc1ccc2nc(CO[C@H]3CN(Cc4cccnc4)C[C@H]3F)[nH]c2c1	/	/	/	17%[176 µM]	/	/
Cc1cc(N2CCN(Cc3cn(C)nc3-c3cccc(Cl)c3)CC2)cc(C)n1	16µM*	5.8µM*	15µM*	-3%	-82*	5.2µM*
COC(=O)c1sc(=S)sc1C(=O)OC	32µM*	?	?	45µM*	-12	29µM*
Cc1ccc2nc3c(cc(S(=O)(=O)c4ccccc4)c(=N)n3Cc3ccco3)c(=O)n2c1	8%	?	18%	-24%	-52*	-29%
O=C(C1CCN(S(=O)(=O)N2CCC3(CC2)OCCO3)CC1)N1CCC(Cc2ccccc2)CC1	4%	?	0%	-29%	-64*	?
COc1cc(C)ccc1N(CCCN1C(=O)c2cccc3cccc(c23)C1=O)C(=O)c1cccs1	7%	9.2µM*	10%	12%	-7	9.2µM*
COc1ccc(C2CC(c3ccccc3Cl)=NN2c2ccc(S(N)(=O)=O)cc2)cc1 (configuration not stated)	?	?	18µM*	?	?	?
Cc1oc(CC(C)C)cc1C(=O)Nc1cccc2ccccc12	?	-30%	-23%	?	13	-29%
O=C(NCCc1ccc(Cl)cc1)c1cc2c(s1)-c1ccccc1OC2	/	/	/	-28%	/	/
CCOC(=O)C1CCN(c2cc3c(cc2NC(=O)c2ccc(OC)c(OC)c2)n(C)c(=O)n3C)CC1	-1%	5.8µM*	1%	?	9	9.2µM*
CC(C)(C)OC(=O)N1CCC(c2c(C(=O)N3CCC(c4ccccc4)C3)cnn2-c2cccc(Cl)c2)CC1 (configuration not stated)	/	15µM*	/	-19%	/	18µM*
CNC(=O)c1ccc(NC(=O)Cc2ccc(S(=O)(=O)N3CCOCC3)s2)cc1	-4%	-21%	0%	0%	0	-2%
O=C(c1ccc2c(c1)OCCO2)N(Cc1cccnc1)c1nc2c(Cl)cccc2s1	/	23µM*	/	-20%	/	?
Cc1ccc2[nH]c(CN3CCN(C)C(CCO)C3)c(C)c2c1 (configuration not stated)	-17%	24%	-22%	0%	5	-14%
C[C@H](O)C#Cc1ccc2c(c1)O[C@@H](CN(C)Cc1ccc(-c3ccccc3)cc1)[C@H](C)CN([C@@H](C)CO)S2(=O)=O	21µM*	3.7µM*	?	-1%	?	2.9µM*
Cc1ccc(C(=O)/C=C/c2ccc3c(c2)OCCO3)c(O)c1	-19%	?	-18%	0%	-93*	?
Cc1cc(C)nc(N/N=C/c2ccccc2OCc2ccc(Cl)cc2)n1	?	?	-22%	2%	10	16µM*
O=C(Nc1ccc(S(=O)(=O)N2CCCCC2c2cccnc2)cc1)c1ccc(Br)cc1 (configuration not stated)	/	9.2µM*	/	-11%	/	16µM*
Cc1ccc(C)c(COC(=O)c2cc(S(=O)(=O)N3CCCCC3)ccc2N2CCOCC2)c1	3%	13µM*	-1%	-23%	-9	?
COc1cc(/C=C/C(O)=C/C(=O)/C=C/c2ccc(O)cc2)ccc1O	?	?	?	13µM*	-97*	18µM*
CCC(C)(C)c1ccc(OCC(=O)Nc2cccc(C(=O)O)c2)cc1	/	/	/	35%	/	/
Cc1ccc(O)c(C(=O)c2cnc3c(c2)c(-c2ccc(F)cc2)c(C#N)c(=O)n3C)c1	-1%	21µM*	-8%	-1%	-28	18µM*
CC(C)CN(C(=O)CCCSc1nc2ccccc2[nH]1)c1c(N)n(Cc2ccccc2)c(=O)[nH]c1=O	-7%	-2%	-4%	-10%	-102*	6%
CCc1cnc2c(c1SCC(=O)Nc1ccc(C(=O)OC)cc1)c(=O)n(C)c(=O)n2C	/	-19%	/	-6%	/	1%
Nc1nc(CN2CCN(C(=O)c3ccc(OC(F)(F)F)cc3)CC2)nc2ccccc12	/	/	/	14%	/	/
SMILES	HT1080 IDH1KD tx	DT40 TDP1 no CPT	HT1080-NT tox	ALOX12 inh	IL1B secr inh	DT40 TDP1 CPT
CN(CC(=O)Nc1ccc(Cl)c(Cl)c1)C(=O)c1ccccc1SCC(=O)N1CCCC1	-9%	23µM*	-11%	-30%	-16	?
O=C(NCCc1c[nH]c2ccccc12)C(=O)NCC1OCCCN1S(=O)(=O)c1ccccc1 (configuration not stated)	-13%	16µM*	-1%	-3%	0	-79%
CC(=O)Nc1ccc(OCC(=O)NCc2ccccc2)cc1	-3%	-1%	9%	11%	-19	23%
CCS(=O)(=O)NCCc1ncc(C)n1CCOC	/	/	/	8%	/	/
Cc1ccc2oc(-c3cccc(N)c3)nc2c1	-14%	?	-9%	1%	3	-1%
COc1ccc(Cc2nc3ccc(C(=O)NC(C)c4cn(C)nc4C)cc3o2)cc1 (configuration not stated)	3%	-20%	1%	-23%	20	?
CC(C)Cc1ccc(CN2CCCC(NC(=O)c3cnc4ccccn4c3=O)C2)cc1 (configuration not stated)	-7%	23µM*	-11%	-3%	20	23µM*
COc1cc(C2c3c([nH]c(=O)[nH]c3=O)Nc3ccc4ccccc4c32)ccc1O (configuration not stated)	?	-15%	-25%	?	-97*	-13%
CCC(=O)OCCNc1cc(Sc2nccn2C)c2nonc2c1[N+](=O)[O-]	?	2.3µM*	15µM*	?	-68*	1µM*
COc1ccc2c(c1)c1c(c(=O)n(-c3cccc(C)c3)c(=O)n1Cc1cccc(Cl)c1)n2C	/	5.8µM*	/	-18%	/	7.3µM*
O=C(NCCc1ccccc1)c1cnc(Cl)c(Cl)c1	22%	?	18%	0%	-87*	10%
CCOc1ncccc1C(=O)Nc1cccc(S(=O)(=O)N2CCOCC2)c1	1%	-28%	2%	-3%	17	-17%
Cc1ccc(-c2cc(C(=O)NCc3cnn(C)c3C)c3ccccc3n2)cc1C	/	18µM*	/	0%	/	?
O=C(Nc1ccc(Br)cc1)C1CCCCC1	/	/	/	16%	/	/
COCc1noc(CC2CCOC3(CCN(C(=O)NC4CCCCC4)CC3)C2)n1 (configuration not stated)	/	/	/	13%	/	/
CC1(C)C(=O)N(CCN2CCC(C(=O)c3ccc(F)cc3)CC2)c2ccccc21	-22%	15µM*	-9%	-26%[57.4 µM]	-3	13µM*
COc1ccc(C(=O)N2CCC[C@H]2c2nc(-c3ccc(OC)c(OC)c3)no2)cc1	/	/	/	6%	/	/
Cc1sc2ncn(CC(=O)N3CCN(c4ccc(F)cc4)CC3)c(=O)c2c1S(=O)(=O)N1CCOCC1	-17%	?	15%	15%	-12	-10%
CC(=O)Oc1ccc(/C=C2/Oc3ccccc3C2=O)cc1	-18%	-22%	-21%	115%	?	-1%
